# Screens: PubChem, National Center for Advancing Translational Sciences (NCATS)
# Hits are enriched below; roughly 7.6% of the tested compounds scored in any of these assays.
# KCNH2 3.1 inh: KCNH2 3.1 (human) potassium channel inhibition | activity change, % (tested at about 1.8 µM) | AID 720553 | U2OS KCNH2 3.1, thallium flux FluxOr; active compounds read low | 340,000 compounds, 0.95% hits;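 active means maximum activity change below -70%; inconclusive means maximum activity change from -70% to -50%; inactive means maximum activity change above -50%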;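 further: thallium influx rate constant from kinetic fluorescence after stimulation buffer; on the % scale 0 is the no-effect control and ±100 the full control effect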
#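 Measured as rate of thallium-driven FluxOr signal in transduced U2OS cells carrying the 3.1 channel, read kinetically for 2 min upon stimulation; values are rate constants scaled to DMSO control wells.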
# SW480 rerep: induces DNA re-replication in SW480 colon adenocarcinoma cells. 340,000 compounds, 1.8% hits. AID 624297. SW480 DNA re-replication, Hoechst DNA content imaging, 48 h. Potency, µM (highest dose often 46.1 µM), inactives show top-dose re-replication activation, most hits filed as activators; further: potency means the concentration at half of the fitted maximal effect; % of control where 0% means no effect; nearly all actives have a fitted effect of over 55% in size
#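 Per well, 250 cells were exposed to pinned compound for 48 hr. Nuclear DNA was visualised with Hoechst (40 min, 37 C) and total object intensity recorded by fluorescence scanning.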
# KB-3-1 cytotox: KB-3-1 parental cell cytotoxicity. KB-3-1 viability, CellTiter-Glo ATP luminescence, 72 h. 400,000 compounds, 1.4% hits. Potency, µM (top dose mostly 46.1 µM), usual class: cytotoxic; further: potency means the concentration at half of the fitted maximal effect; on the % scale 0 is the no-effect control and ±100 the full control effect; nearly all actives have a fitted effect of over 60% in size
#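 Screening of KB-3-1 cells (DMEM, 10% FBS, phenol-red free) ran from lowest to highest compound concentration; after 72 h at 37 °C viability was read luminescently and curves fitted.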
# KCNH2 WT inh: inhibitors of human wildtype KCNH2 potassium channel. Q12809. U2OS, BacMam KCNH2, thallium flux FluxOr; active compounds read low. activity change, % at 1.84 µM. 340,000 compounds, 0.37% hits;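 active means maximum activity change below -70%; inconclusive means maximum activity change between -70% and -50%; inactive means maximum activity change above -50%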; further: on the % scale 0 is the no-effect control and ±100 the full control effect
# Target sequence (Q12809 whole entry, looked up): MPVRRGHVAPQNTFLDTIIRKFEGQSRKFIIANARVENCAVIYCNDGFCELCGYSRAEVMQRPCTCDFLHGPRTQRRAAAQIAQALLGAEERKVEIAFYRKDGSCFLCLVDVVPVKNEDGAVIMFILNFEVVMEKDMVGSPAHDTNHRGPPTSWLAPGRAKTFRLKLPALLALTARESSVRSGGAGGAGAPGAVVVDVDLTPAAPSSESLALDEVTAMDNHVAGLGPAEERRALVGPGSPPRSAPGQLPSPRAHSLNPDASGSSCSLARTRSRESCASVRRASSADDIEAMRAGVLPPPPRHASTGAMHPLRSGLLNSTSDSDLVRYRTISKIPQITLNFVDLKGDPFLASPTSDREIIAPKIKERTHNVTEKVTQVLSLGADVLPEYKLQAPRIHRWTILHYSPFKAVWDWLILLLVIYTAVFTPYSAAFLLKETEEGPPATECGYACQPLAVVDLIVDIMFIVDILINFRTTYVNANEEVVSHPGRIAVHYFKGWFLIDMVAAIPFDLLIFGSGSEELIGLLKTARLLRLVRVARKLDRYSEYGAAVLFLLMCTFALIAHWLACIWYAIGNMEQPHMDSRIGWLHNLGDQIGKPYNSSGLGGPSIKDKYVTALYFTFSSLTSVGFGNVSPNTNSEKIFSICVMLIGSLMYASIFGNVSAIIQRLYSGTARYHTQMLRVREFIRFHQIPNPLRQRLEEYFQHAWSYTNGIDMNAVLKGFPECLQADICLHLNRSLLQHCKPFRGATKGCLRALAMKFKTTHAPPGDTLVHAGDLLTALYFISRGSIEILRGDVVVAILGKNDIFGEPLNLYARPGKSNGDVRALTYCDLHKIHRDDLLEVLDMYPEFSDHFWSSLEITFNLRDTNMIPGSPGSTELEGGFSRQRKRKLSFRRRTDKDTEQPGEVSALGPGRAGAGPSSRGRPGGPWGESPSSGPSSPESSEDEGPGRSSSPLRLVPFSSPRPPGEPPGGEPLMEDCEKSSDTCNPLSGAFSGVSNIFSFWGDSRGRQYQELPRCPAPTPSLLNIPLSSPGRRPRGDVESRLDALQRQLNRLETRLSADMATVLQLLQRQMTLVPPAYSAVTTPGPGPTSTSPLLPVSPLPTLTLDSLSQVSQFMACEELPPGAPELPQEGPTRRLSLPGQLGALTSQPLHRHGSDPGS
#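 U2OS cells transduced with wild-type KCNH2 virus are loaded with FluxOr dye for 45 min, and thallium flux is measured in kinetic reads before and after stimulation buffer. Rate constants are normalized to DMSO controls.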
# KB-V1 cytotox: KB-V1 MDR subline cytotoxicity; KB-V1 MDR cells viability, CellTiter-Glo, 72 h; Potency, µM (series often up to 46.1 µM), most hits filed as cytotoxic; 400,000 compounds, 3.4% hits; AID 1347076; further: potency means the concentration at half of the fitted maximal effect; on the % scale 0 is the no-effect control and ±100 the full control effect; nearly all actives have a fitted effect of over 60% in size
#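 Luminescent ATP read-out (CellTiter-Glo, 10 min) measures survival of drug-selected KB-V1 MDR cells after 72 h, 37 degrees C compound exposure. Medium: phenol-red-free DMEM, 10% FBS. Values from fitted concentration-response curves.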
# MCF10A rereplic: induces DNA re-replication in MCF 10a normal breast cells. MCF 10A DNA re-replication, Hoechst nuclear intensity, 48 h. AID 624296. Potency, µM (titrated, usually from 46.1 µM), inactives show at the highest dose activity, positive = re-replication, hits mostly activators. 350,000 compounds, 2.9% hits; further: potency means the concentration at half of the fitted maximal effect; % of control where 0% means no effect; nearly all actives have a fitted effect of over 50% in size
# An asterisk follows results filed as active; i = inactive; ? = inconclusive; nt = no result given. Unless noted, the call rests on the fitted dose curve; in most records, active means well fitted curve in the direction sought with a large enough effect; inconclusive means small, poorly fitted or top-dose-only effect, or another doubt; inactive means no such curve, though single readings can be large; an effect the other way counts as inactive or inconclusive.
SMILES,KCNH2 3.1 inh,SW480 rerep,KB-3-1 cytotox,KCNH2 WT inh,KB-V1 cytotox,MCF10A rereplic
O=C1C(=O)c2c(ccc3ccccc23)-c2ccccc21,6,9.2µM*,4.1µM*,-1,4.1µM*,1.8µM*
O=C(C1CCCCC1)N1C[C@@H](O)[C@H](n2cc(C3CC3)nn2)C[C@@H]1c1ccc(Cl)cc1,-5,nt,i,2,i,nt
CN(Cc1nc2ccccc2c(=O)[nH]1)C(=O)c1cccc(S(=O)(=O)N2CCCCCC2)c1,11,-23%,i,-11,i,9%
Cc1ccc(NS(=O)(=O)c2cc([N+](=O)[O-])ccc2NNC(=S)Nc2cc(C)ccc2C)c(C)c1,-16,?,21µM*,-2,2.9µM*,?
COC(=O)NC(NC(=S)Nc1ccc([N+](=O)[O-])cc1)C(Cl)(Cl)Cl (stereo unspecified),4,16%,?,0,21µM*,23%
CCOC(=O)c1sc(N2C(=O)c3oc4ccc(F)cc4c(=O)c3C2c2cccc(OC)c2)nc1C (stereo unspecified),nt,nt,i,nt,i,nt
CCCCN(C(=O)COC(=O)c1ccc(C=O)cc1)c1c(N)n(CCC)c(=O)[nH]c1=O,-3,-3%,i,6,i,9%
O=C(Nc1ccc(F)cc1F)NC1CC1,7,-2%,i,17,i,-2%
O=C(/C=C/c1ccccc1)CC(O)(c1ccccc1)C(F)(F)F (stereo unspecified),-6,?,i,-20,23µM*,0%
Cc1cc(C(=O)COC(=O)c2cnccn2)c(C)n1-c1ccc(Br)cc1,24,-5%,?,2,15µM*,12%
NC(=O)COc1ccc(C(=O)/C=C2/C(=O)Nc3ccccc32)cc1,4,23µM*,i,-2,i,?
CCOCCCNC(=S)N1CCCN(c2nc3cc(C)ccc3cc2C#N)CC1,2,5%,i,0,i,0%
O=C(Nc1ccc(S(=O)(=O)N2CCCCCC2)cc1)c1ccc(Br)o1,-12,6%,?,3,5.8µM*,14%
CCc1cccc2c1NC(=O)C21N2CCCC2C(C(=O)c2ccc3ccccc3c2)C12C(=O)Nc1ccccc12 (stereo unspecified),-113*,?,16µM*,-2,?,15%
CC(C)Nc1nc(NC(C)C)nc(Oc2ccc(=O)n(C)n2)n1,33,-2%,i,3,i,1%
COc1ccc(/C=N/NC(=S)NCc2ccccc2)cc1OC,14,-7%,i,5,21µM*,-21%
CC(C)OC(=O)C(C(=O)C(F)(F)F)c1cc(NS(=O)(=O)c2ccc3c4c(cccc24)C(=O)N3)ccc1O (stereo unspecified),nt,nt,i,nt,?,nt
O=C(COc1cccnc1[N+](=O)[O-])Nc1cccc2ccccc12,15,-4%,i,-7,i,-3%
Cc1nc(SCc2ccc(OCCC(C)C)cc2)n[nH]1,-16,23µM*,i,nt,i,13%
COc1cc2nc(C)sc2cc1SC,3,-4%,i,4,i,1%
CCCCC(=O)N/N=C/c1ccc(-c2ccc([N+](=O)[O-])cc2)o1,3,11%,i,2,i,0%
Cc1ccc(NC(=O)CN2CCN(S(=O)(=O)c3ccc(C(C)C)cc3)CC2)cc1F,nt,nt,i,nt,?,nt
Cc1ccc(Cn2nnc3c(=O)n(CC(=O)NCc4ccccc4)cnc32)cc1,1,9.2µM*,?,7,i,9.2µM*
CCCCNC(=O)C1(NC(=O)Nc2ccc(C)cc2)CCCCC1,11,?,i,1,i,?
COc1cccc(O)c1CN1CCC(C(=O)Nc2ccc(Oc3cccnc3)cc2)CC1,-23,6%,nt,-3,nt,16%
SMILES,KCNH2 3.1 inh,SW480 rerep,KB-3-1 cytotox,KCNH2 WT inh,KB-V1 cytotox,MCF10A rereplic
CN=C1S/C(=C\c2cc(C)n(-c3ccccc3F)c2C)C(=O)N1C,9,4%,i,-21,i,21µM*
Cc1cccc(CN2CCN(C(c3ccccc3)c3ccc(Cl)cc3)CC2)c1 (stereo unspecified),-32,7%,i,-21,?,23µM*
Cc1cccc(-n2c(=O)c3c(c4cc(C)ccc4n3C)n(C)c2=O)c1,nt,nt,i,nt,i,nt
COc1ccccc1-c1cc2nc(-c3ccccc3)cc(N3CCN(C(=O)c4ccco4)CC3)n2n1,-7,nt,16µM*,6,?,nt
Cc1nc2ccc(NC(=O)Cc3ccc(Br)cc3)cc2s1,-8,?,i,21,i,-2%
COCCNC(=O)CCn1c(=O)c2cc(OC)c(OC)cc2n(CC(=O)Nc2ccc(Cl)cc2F)c1=O,nt,nt,i,nt,i,nt
COc1ccc(C(=O)OCc2ccccc2F)cc1S(=O)(=O)N1CCCC1,-21,-4%,i,-9,16µM*,4%
CCOC(=O)c1ccc(NC(=O)C2CCCO2)cc1 (stereo unspecified),-2,-9%,i,-10,i,1%
COc1ccc(NC(=S)Nc2ccccc2)c(OC)c1,6,9%,i,-9,i,0%
C/C=C/c1ccc(OCCCCN2CCN(CC)CC2)c(OC)c1,5,8.2µM*,i,nt,i,-5%
CCc1cc2c(=O)[nH]c(N3CCCC3)nc2s1,-5,?,i,4,i,0%
CC(=O)Nc1cccc(-c2ccnc3c2CC(C(=O)NCc2ccco2)O3)c1 (stereo unspecified),nt,nt,5.8µM*,nt,i,nt
Cc1csc2nc(SCC(=O)Nc3ccccc3F)[nH]c(=O)c12,15,2%,?,-5,?,1%
C=CCn1c(-c2cc(OC)c(OC)c(OC)c2)n[nH]c1=S,-4,-4%,i,8,?,-18%
Cc1nc2ccccc2c2nc(NC(=O)Cc3ccccc3)nn12,19,3%,?,-19,18µM*,22%
CCCS(=O)(=O)NC(=O)C1(C)CCN(C(=O)c2cc(C(C)(C)C)nn2C)C1 (stereo unspecified),nt,nt,i,nt,i,nt
N#Cc1ccc(NC(=O)c2cc(-c3cccc(Cl)c3)on2)cc1,nt,nt,i,nt,?,nt
CNC[C@H]1Oc2c(NS(=O)(=O)c3ccccc3)cccc2C(=O)N([C@H](C)CO)C[C@@H]1C,5,-4%,i,6,i,-12%
CCOC(=O)c1ccc(Cl)c(NC(=O)c2ccc(-c3ccccc3)cc2)c1,-25,-1%,?,-7,i,3.7µM*
CCOC(=O)Cc1csc(SCC(=O)NC2CCC(C)CC2)n1 (stereo unspecified),-2,?,i,-8,i,2%
